Measurements reported in the supplement of paper PMC10849652.
Of roughly 8,800 targets only a part is listed; those with a hit were picked by preference. About 0.5% of all pairs of compound and target were hits. Values without a mark were called inactive.

Assays:
Assay in all cases: log2 fold change, soluble protein after heating vs DMSO (PISA); higher = thermal stabilisation; K562 lysate, 10 uM; active = over 0.2 and 3.5 SD of the protein, either way, in both replicates (recomputed)
erlotinib = compound: C#Cc1cccc(Nc2ncnc3cc(OCCOC)c(OCCOC)cc23)c1 [erlotinib]
Outline: (§1)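 Log-two fold change in thermal stability relative to solvent controls is reported from duplicates. For each sample, crude K562 extract from dounce-homogenised pellets in PBS pH 7.4 with 1 mM MgCl2, at 1 mg/mL protein, was treated with 10 μM compound for 30 min. Aliquots heated for 3 min across 48°C-58°C were pooled, brought to 0.5% NP-40 at 4°C and cleared at 21,000xg for 90 min. The supernatant was quantified by TMTpro 16plex LC-MS/MS with channel sums equalised.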

[1] = compound: C/C(=N\NC(=O)C1=CC(=CC=C1)S(=O)(=O)N2CCOCC2)/C3=C(C=CC(=C3)Cl)O
Outline: as §1

[2] = compound: C1=CC(=CC=C1C2=NC3=C(N2)C=C(C=C3)C(=O)N)OC4=CC=C(C=C4)Cl
Outline: as §1

[3] = compound: C1=CC2=C(C=CC(=C2)/C=C\3/C(=O)NC(=NCC4=CC=CS4)S3)N=C1
Outline: as §1

[4] = compound: C1=CC2=NC=CN=C2C=C1/C=C/3\C(=O)NC(=O)S3
Outline: as §1

[5] = compound: C1=CC=C(C=C1)C2=NC(=C(N2)C3=CC=NC=C3)C4=CC(=C(C=C4)Cl)O
Outline: as §1

[6] = compound: C1=CC=C2C(=C1)C3=NNC4=CC=CC(=C43)C2=O
Outline: as §1

[7] = compound: C1CCN(C1)C(=O)NC2=CC=CC(=C2)NC3=NC=C(C(=N3)NCCC4=CN=CN4)Br
Outline: as §1

[8] = compound: C1CN(CCC1(CC2=CC=C(C=C2)Cl)N)C3=NC=NC4=C3C=CN4
Outline: as §1

IRAK-1-4 Inhibitor I = compound: C1COCCN1CCN2C3=CC=CC=C3N=C2NC(=O)C4=CC(=CC=C4)[N+](=O)[O-] [IRAK-1-4 Inhibitor I]
Outline: as §1

ibrutinib = compound: C=CC(=O)N1CCC[C@@H](n2nc(-c3ccc(Oc4ccccc4)cc3)c3c(N)ncnc32)C1 [ibrutinib]
Outline: as §1

[9] = compound: CC(=O)c1cnc2ccc(-c3cc(Cl)c(O)c(Cl)c3)nc2c1N[C@H]1CC[C@H](CN(C)C)CC1
Outline: as §1

ralimetinib = compound: CC(C)(C)Cn1c(N)nc2ccc(-c3[nH]c(C(C)(C)C)nc3-c3ccc(F)cc3)nc21 [ralimetinib]
Outline: as §1

[10] = compound: CC(C)(O)CC(=O)NCCn1ccc2ncnc(Nc3ccc(Oc4cccc(C(F)(F)F)c4)c(Cl)c3)c21
Outline: as §1

[11] = compound: CC(C)C1=C2N=C(C=C(N2N=C1)NCC3=CC=CC=C3)NCCCCCCN
Outline: as §1

[12] = compound: CC1=C(C(CC(=O)N1)C2=CC=C(C=C2)C(F)(F)F)C(=O)NC3=C(C=C4C(=C3)C=NN4)F
Outline: as §1

[13] = compound: CC1=C(C2=C(C=C1)C(=O)C3=CC=CC=C3N2CCCN)C
Outline: as §1

[14] = compound: CC1=C(C=C(C=C1)NC(=O)C2=CC(=CC=C2)C(C)(C)C#N)NC3=CC4=C(C=C3)N=CN(C4=O)C
Outline: as §1

[15] = compound: CC1=C(C=C(C=C1)NC(=O)C2=CC(=CC=C2)N(C)C)NC(=O)C3=CC=C(C=C3)O
Outline: as §1

[16] = compound: CC1=CC=C(C=C1)SC2=C3C=C(SC3=CN=C2)C(=O)N
Outline: as §1

Sequence of UniProt O75794 (O75794 whole entry, looked up): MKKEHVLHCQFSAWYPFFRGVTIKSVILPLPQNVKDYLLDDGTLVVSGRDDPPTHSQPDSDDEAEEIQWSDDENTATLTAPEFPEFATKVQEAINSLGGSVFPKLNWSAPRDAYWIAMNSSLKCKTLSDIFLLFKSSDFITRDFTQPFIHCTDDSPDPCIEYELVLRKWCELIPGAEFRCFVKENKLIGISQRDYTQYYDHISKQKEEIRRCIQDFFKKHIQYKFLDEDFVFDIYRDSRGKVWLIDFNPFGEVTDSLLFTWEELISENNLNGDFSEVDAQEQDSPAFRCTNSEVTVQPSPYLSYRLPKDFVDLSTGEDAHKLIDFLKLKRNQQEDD
Sequence of UniProt P56945 (P56945 whole entry, looked up): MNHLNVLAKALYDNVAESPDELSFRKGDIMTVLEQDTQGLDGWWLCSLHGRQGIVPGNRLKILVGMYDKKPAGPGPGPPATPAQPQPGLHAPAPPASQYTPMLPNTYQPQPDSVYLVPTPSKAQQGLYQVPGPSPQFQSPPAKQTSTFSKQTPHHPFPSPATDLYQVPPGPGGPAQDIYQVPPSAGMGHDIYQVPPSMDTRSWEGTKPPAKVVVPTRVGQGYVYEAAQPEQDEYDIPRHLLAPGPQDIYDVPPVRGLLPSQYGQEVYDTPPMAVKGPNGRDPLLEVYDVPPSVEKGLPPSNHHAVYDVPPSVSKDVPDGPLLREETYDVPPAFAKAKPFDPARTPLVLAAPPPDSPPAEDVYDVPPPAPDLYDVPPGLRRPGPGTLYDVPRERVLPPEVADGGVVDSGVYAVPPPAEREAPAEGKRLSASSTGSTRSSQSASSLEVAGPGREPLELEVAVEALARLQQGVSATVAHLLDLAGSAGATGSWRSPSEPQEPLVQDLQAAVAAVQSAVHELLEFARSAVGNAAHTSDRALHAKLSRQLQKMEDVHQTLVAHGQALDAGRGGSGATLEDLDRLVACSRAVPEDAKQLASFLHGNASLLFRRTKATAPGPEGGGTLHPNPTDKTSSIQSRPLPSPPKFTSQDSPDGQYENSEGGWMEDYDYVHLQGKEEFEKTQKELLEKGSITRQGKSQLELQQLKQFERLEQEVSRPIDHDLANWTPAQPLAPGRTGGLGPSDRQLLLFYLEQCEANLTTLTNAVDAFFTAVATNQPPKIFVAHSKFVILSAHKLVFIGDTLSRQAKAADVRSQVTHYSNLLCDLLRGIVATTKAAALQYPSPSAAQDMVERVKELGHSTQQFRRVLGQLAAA
Sequence of UniProt Q96RR4 (Q96RR4 whole entry, looked up): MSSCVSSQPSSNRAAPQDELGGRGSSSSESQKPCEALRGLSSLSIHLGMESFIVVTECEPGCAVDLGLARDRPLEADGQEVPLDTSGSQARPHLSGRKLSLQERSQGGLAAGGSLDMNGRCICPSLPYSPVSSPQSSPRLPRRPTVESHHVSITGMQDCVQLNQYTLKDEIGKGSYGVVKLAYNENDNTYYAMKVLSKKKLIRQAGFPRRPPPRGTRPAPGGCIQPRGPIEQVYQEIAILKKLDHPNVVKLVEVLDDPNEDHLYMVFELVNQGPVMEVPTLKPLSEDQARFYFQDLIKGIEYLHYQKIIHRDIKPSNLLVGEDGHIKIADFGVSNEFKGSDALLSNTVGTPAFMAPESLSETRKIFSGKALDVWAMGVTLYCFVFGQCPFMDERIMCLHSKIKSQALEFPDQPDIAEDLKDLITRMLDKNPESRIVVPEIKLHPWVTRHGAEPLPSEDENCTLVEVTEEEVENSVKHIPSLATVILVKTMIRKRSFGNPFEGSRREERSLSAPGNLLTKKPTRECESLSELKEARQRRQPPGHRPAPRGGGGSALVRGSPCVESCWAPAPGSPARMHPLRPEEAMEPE
Sequence of UniProt P27708 (P27708 whole entry, looked up): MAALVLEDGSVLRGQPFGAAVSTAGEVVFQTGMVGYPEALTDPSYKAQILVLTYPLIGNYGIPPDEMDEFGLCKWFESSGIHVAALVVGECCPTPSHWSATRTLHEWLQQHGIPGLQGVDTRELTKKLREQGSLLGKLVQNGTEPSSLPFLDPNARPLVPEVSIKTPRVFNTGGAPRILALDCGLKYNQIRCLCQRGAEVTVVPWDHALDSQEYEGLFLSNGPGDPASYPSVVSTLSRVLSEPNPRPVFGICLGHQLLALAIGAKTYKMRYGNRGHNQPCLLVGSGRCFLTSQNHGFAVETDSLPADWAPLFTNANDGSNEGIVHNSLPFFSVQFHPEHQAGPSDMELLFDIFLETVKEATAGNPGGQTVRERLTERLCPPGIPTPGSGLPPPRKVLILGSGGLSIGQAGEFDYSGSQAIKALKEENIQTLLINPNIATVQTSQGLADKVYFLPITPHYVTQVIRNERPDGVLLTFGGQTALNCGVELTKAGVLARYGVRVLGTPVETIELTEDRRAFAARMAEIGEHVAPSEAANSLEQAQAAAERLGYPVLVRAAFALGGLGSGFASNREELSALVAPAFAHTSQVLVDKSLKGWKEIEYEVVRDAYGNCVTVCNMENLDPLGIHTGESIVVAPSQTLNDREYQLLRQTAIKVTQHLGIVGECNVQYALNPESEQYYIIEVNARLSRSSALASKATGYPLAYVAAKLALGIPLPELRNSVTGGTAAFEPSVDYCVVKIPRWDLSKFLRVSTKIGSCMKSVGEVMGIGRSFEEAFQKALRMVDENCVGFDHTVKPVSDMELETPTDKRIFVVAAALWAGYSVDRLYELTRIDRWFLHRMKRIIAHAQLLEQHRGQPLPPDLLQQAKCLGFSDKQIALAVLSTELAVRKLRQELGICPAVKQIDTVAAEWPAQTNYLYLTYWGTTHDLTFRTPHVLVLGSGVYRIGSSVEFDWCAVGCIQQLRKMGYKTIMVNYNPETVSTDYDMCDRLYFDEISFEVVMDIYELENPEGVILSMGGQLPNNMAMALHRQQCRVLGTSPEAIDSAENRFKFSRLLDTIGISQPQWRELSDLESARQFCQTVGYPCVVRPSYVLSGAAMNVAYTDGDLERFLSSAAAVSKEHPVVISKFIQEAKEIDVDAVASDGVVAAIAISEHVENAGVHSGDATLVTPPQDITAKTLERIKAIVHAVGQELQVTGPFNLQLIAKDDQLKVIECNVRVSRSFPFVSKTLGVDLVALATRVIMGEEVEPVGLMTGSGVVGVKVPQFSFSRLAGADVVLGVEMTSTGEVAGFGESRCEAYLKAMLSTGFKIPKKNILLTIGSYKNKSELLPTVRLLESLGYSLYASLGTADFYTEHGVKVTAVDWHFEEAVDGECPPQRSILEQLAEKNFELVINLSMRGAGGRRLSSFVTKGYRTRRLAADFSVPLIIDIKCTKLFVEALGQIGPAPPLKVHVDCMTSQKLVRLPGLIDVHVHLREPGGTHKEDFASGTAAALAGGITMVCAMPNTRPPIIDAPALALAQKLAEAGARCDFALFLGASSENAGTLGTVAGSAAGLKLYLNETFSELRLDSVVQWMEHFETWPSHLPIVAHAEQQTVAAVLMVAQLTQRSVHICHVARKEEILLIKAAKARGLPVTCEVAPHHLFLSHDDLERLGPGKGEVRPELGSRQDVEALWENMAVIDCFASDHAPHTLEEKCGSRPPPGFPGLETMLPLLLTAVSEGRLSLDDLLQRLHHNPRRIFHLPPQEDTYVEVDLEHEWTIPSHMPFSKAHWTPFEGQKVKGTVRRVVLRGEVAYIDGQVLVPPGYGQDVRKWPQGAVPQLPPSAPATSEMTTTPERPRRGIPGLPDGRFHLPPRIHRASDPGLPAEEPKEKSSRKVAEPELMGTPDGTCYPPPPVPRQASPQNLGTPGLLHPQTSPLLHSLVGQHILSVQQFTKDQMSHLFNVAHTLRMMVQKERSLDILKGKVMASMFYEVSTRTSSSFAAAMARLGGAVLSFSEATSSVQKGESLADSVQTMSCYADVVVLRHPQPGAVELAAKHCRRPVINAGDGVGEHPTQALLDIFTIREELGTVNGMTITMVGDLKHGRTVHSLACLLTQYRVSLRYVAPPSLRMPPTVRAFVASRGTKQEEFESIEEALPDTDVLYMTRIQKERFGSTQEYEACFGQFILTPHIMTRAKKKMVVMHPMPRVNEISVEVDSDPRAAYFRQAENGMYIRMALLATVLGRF
Sequence of UniProt Q96B23 (Q96B23 whole entry, looked up): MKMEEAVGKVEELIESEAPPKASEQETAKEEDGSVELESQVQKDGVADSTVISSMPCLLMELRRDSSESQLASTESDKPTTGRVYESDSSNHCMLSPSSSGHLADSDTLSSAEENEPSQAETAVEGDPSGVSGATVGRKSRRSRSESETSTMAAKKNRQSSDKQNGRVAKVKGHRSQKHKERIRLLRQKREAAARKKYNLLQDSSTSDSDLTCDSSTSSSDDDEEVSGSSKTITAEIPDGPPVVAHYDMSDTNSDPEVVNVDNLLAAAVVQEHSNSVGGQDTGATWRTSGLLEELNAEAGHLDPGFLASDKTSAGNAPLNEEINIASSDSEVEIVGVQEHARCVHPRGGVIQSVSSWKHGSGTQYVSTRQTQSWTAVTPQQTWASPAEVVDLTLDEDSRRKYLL
Sequence of UniProt P50750 (P50750 whole entry, looked up): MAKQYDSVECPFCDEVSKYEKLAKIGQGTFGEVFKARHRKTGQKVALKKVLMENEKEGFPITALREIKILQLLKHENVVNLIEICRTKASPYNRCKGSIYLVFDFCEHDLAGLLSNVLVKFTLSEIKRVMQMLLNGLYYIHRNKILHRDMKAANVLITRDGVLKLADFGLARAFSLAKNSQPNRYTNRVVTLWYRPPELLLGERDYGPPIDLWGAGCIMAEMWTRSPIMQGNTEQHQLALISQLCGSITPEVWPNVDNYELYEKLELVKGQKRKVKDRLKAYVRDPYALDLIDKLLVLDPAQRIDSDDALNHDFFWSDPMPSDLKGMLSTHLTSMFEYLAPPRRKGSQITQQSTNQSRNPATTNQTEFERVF

Row | Target | log2 fold change (erlotinib) | log2 fold change [1] | log2 fold change [2] | log2 fold change [3] | log2 fold change [4] | log2 fold change [5] | log2 fold change [6] | log2 fold change [7] | log2 fold change [8] | log2 fold change (IRAK-1-4 Inhibitor I) | log2 fold change (ibrutinib) | log2 fold change [9] | log2 fold change (ralimetinib) | log2 fold change [10] | log2 fold change [11] | log2 fold change [12] | log2 fold change [13] | log2 fold change [14] | log2 fold change [15] | log2 fold change [16]
1 | CDK9 isoform 2 (UniProt P50750) | -0.055 | -0.054 | 0.195 | 0.019 | 0.02 | -0.01 | 0.019 | 0.102 | 0.005 | -0.002 | -0.042 | 0.269 | 0.013 | 0.026 | -0.092 | -0.026 | -0.021 | -0.032 | 0.004 | -0.021
2 | C18orf25 (UniProt Q96B23) | -0.025 | -0.315 | -0.086 | 0.015 | 0.001 | 0.003 | 0.004 | 0.005 | 0.029 | 0.114 | 0.114 | 0.026 | 0 | -0.276 (active) | -0.038 | 0.073 | -0.008 | 0.04 | -0.091 | -0.065
3 | CAD (UniProt P27708) | 0.013 | 0.003 | -0.015 | 0.032 | 0.013 | -0.006 | -0.008 | -0.002 | 0.011 | -0.004 | -0.009 | -0.016 | 0.03 | -0.002 | 0.005 | -0.005 | 0.026 | 0.009 | 0.009 | 0.018
4 | CDC40 (UniProt O60508) | -0.036 | -0.004 | -0.009 | -0.037 | 0.015 | -0.072 | -0.059 | -0.023 | -0.035 | 0.117 | 0.02 | 0.034 | -0.219 (active) | 0.016 | -0.115 | 0.084 | -0.019 | 0.056 | 0.136 | -0.028
5 | CAMKK2 (UniProt Q96RR4) | -0.033 | -0.028 | -0.045 | -0.057 | -0.014 | 0.005 | 0.002 | 0.135 | 0.033 | -0.027 | 0.052 | 0.231 (active) | 0.035 | -0.005 | 0.019 | -0.011 | -0.005 | -0.031 | 0.005 | 0.014
6 | ATP6V1B1 (UniProt P15313) | -0.044 | 0.014 | 0.027 | -0.036 | 0.013 | -0.02 | 0.006 | -0.033 | 0.001 | 0.019 | -0.001 | 0 | 0.037 | -0.025 | -0.013 | 0.024 | -0.011 | 0.005 | 0.031 | -0.015
7 | CDC123 (UniProt O75794) | 0.013 | -0.02 | -0.011 | -0.006 | -0.06 | -0.006 | 0.013 | 0 | -0.004 | -0.025 | 0.025 | 0.022 | 0.06 | 0.008 | 0.027 | 0.045 | 0.016 | -0.071 | 0.031 | 0.003
8 | BCAR1 isoform 6 (UniProt P56945) | 0.005 | -0.043 | 0.052 | 0.048 | -0.019 | 0.019 | -0.063 | 0.041 | 0.021 | -0.017 | 0.024 | 0.02 | -0.009 | 0 | 0.01 | 0.03 | -0.056 | -0.014 | 0.006 | -0.033
